110 compounds from ChEMBL document CHEMBL3988442, “University of Dundee, Small-Polar-MMV Screening Library” (2021) can be followed below.

SMILES strings stand for the structures. Screen size: about 48,000 compounds; about 13,000 (27%) showed an effect of 50% or more. The list shows a part of the results.

The test system of the assay is Wolbachia pipientis. Briefly: Anti-Wolbachia Cell-Based Screen. The arrangement: scale not given: in the data most compounds retested in dose-response had high values. To be noted: 5 µM. The assay is classed as functional.
As for `CC(Cc1ccc(C(F)(F)F)cc1)C(=O)N1CCCS1(=O)=O` (stereo not given), the “Percent Effect” value is -11.51%. Turning to `COCCNC(=O)C(C)n1cc(Br)cn1` (stereo not given), the “Percent Effect” value is reported as 8.857%. Next, `OCc1c(Cl)ncn1-c1ccccc1`: 94.93%; `Cc1ccc(-c2cc(C(=O)NCCCc3csc(N)n3)[nH]n2)s1`: -6.732%.

Regarding `CCn1nccc1CNC(=O)Cn1cc2c(n1)c(C)nn2C(C)C`, the “Percent Effect” value is 116.7%. Then `COCCC(=O)N1CCC2(CCN(Cc3cccc(F)c3)C2)C1` (stereo not given), with 0.08604%; and `CC(C)CCN1CCN(Cc2nc(C3CC3)no2)CC1`, with -1.38%; and `Cc1cc(C)n(NC(=O)c2cccc3c2OCC3)c(=O)c1`, with -19.93%. For `Cc1ccc(N2CCN(C(=O)COc3ncccn3)CC2)nn1`, the “Percent Effect” value is recorded as -4.899%. Next, `Cc1ccoc1C(=O)NC1CCN(Cc2csc3c(F)cccc23)CC1`: 2.463%. Then `CCn1cnnc1CNC(=O)N1CCOC(c2ccccc2Cl)C1` (stereo not given), with -10.89%; and `O=C(c1cccc(F)c1)N1C[C@H]2CCCC(OCc3cccnc3)[C@H]2C1` (stereo not given in full), with 7.164%; and `COc1ccc2nc(CCNC(=O)c3cc(CC(C)C)no3)[nH]c2c1`, with 0.008091%. Regarding `O=C(NCc1nn(-c2ccccc2)c2c1CCC2)N1CCSCC1`, the “Percent Effect” value is recorded as 9.143%.

On to `CCOCC(=O)N1C[C@@H](NC(C)=O)[C@H](c2ccc(OC)cc2)C1`, for which the “Percent Effect” value worked out at 0.296%. Then `NC[C@H]1CC[C@H](C(NC(=O)c2ccccn2)c2ccccn2)CC1` (stereo not given in full), with -2.81%; and `CN(CCc1cn[nH]c1)C(=O)C1CC(=O)N(Cc2ccccn2)C1` (stereo not given), with 3.692%; and `O=C(c1ccc(Cn2cccc2)cc1)N1CCN(CCO)CC1`, with 94.5%. Take `COc1ccc(CN(CC2CCCO2)C(=O)CN2CCOC2=O)cc1` (stereo not given): the “Percent Effect” value was 10.27%.

As to `O=C(c1ccc(F)c(F)c1)N1CCCC(Nc2ccc(F)cc2)C1` (stereo not given), the “Percent Effect” value is -4.983%. Then `CN1CCCC(c2nc3c([nH]2)CC(C)(C)CNC3=O)C1` (stereo not given), with -16.77%; and `c1ccc(-c2noc(CN3CCOC(Cn4cccn4)C3)n2)nc1` (stereo not given), with 10.47%; and `CN(CCc1cn[nH]c1)C(=O)CCc1ccc(Cl)cc1`, with 144.4%. Take `CC(C)NS(=O)(=O)c1cc(C(=O)O)cc(-c2ccc3c(c2)OCO3)c1`: the “Percent Effect” value is recorded as 10.97%. Next, `Cc1nc2ccccn2c1CN(Cc1cccnc1)CC1CCCO1` (stereo not given): -2.807%. Regarding `CN(C)c1cnnc(N2CCN(C(=O)Cc3ccccc3)CC2)c1`, the “Percent Effect” value worked out at 6.121%. Next, `CN(Cc1ccon1)c1nc(-c2ccccn2)nc2c1CCNCC2`: -7.259%; `Cc1noc(C(C)N(C)CC(=O)NCCc2ccc(Cl)cc2)n1` (stereo not given): 103.9%; `CSCc1nc(C(C)(C)NC(=O)OC(C)(C)C)no1`: 6.132%. Next, `Cc1csc2c(N3CCC(NCCCc4ccncc4)CC3)ncnc12`: -7.721%. On to `COCC1CCCN(C(=O)c2cc(Cn3ccc4ccccc43)[nH]n2)C1` (stereo not given), for which the “Percent Effect” value stood at -4.391%. Next, `CC(NC(=O)NCCNc1cnccn1)c1cccs1` (stereo not given): 5.831%; `Cc1cc(CNC(=O)NCc2ccccc2N2CCOCC2)no1`: -16.89%; `COc1ccccc1OC1CCN(C(=O)c2c[nH]c(=O)[nH]c2=O)CC1`: -1.274%.

Turning to `COc1cccc(C2CCN(c3ccc4cc[nH]c4n3)C2)c1OC` (stereo not given), the “Percent Effect” value was -24.45%. Then `O=C(O)C(c1cccc2c1OCC2)N1CCC(N2CCSCC2)CC1` (stereo not given), with 4.197%; and `CCNC(=O)N1CCC2(CC1)CCn1c(-c3cccc(OC)c3)cnc12`, with -4.783%. Then `O=S(=O)(CCSc1nccn1C1CC1)c1ccccc1`, with 2.896%. Next, `COc1ccc2c(c1)c(-c1nc(N(C)C)ncc1CN)cn2C`: 69.63%.

For the compound `Fc1cccc(Cl)c1CN1CCC(c2n[nH]c3ncccc23)CC1`, the “Percent Effect” value worked out at 100.4%.

With `NC(=O)CSc1ccccc1NC(=O)C1CCCCC1`, the “Percent Effect” value amounted to 84.77%. Next, `Cc1nc(CN(C)C(=O)Nc2cccc(COC(C)C)c2)no1`: -5.04%. Next, `CC(c1ccccc1)N1CCC(NC(=O)CCc2ccsc2)CC1` (stereo not given): 5.953%.

In the case of `COc1cc2ccn(CCS(C)(=O)=O)c(=O)c2cc1F`, the “Percent Effect” value is 3.704%. Regarding `O=C(N1CCCCC1)N1CCN(c2ccc(Cl)nn2)C(=O)C1`, the “Percent Effect” value was 123%.

In the case of `Cc1nn(C)c(C)c1S(=O)(=O)NCC(C)(O)c1ccc2c(c1)OCO2` (stereo not given), the “Percent Effect” value is recorded as 12.95%. Then `CNC(=O)c1cc2c(nc1N(C)C)CCN(S(=O)(=O)N(C)C)CC2.O=C(O)C(F)(F)F`, with -4.998%; and `CCNC(=O)C1CCN(c2cc(-c3ccccc3F)nc3ccnn23)C1` (stereo not given), with -1.287%; and `CC(C)CNC[C@H]1O[C@H](Cc2cc(-c3ccccn3)on2)CC[C@@H]1O`, with -6.166%.

As for `COC(=O)c1c(Cl)c(C2CC2)nc2onc(C)c12`, the “Percent Effect” value is on record as 129%. As for `CC(C)CN1C(=O)C2(CCN(Cc3ccoc3)C2)c2ccccc21.O=C(O)C(F)(F)F` (stereo not given), the “Percent Effect” value stood at 60.6%. Then `Cc1ccc(N2CCc3sc(C(=O)N4CCOCC4)cc32)nn1`, with 84.11%; and `CCn1c(C2CCN(C(=O)c3ccc4cc[nH]c4c3)CC2)n[nH]c1=O`, with 3.076%; and `C=C(C)CN(CC)Cc1nc(C(C)(C)C)no1`, with 1.625%. Next, `Cn1cc(CN2CCC(CCC(=O)NC3CC3)CC2)cn1`: -12.61%. Next, `Fc1cccc(CN2CCC3(CCCN3c3ncccn3)CC2)c1.O=C(O)C(F)(F)F`: 103.6%; `CC(=O)N(Cc1noc(C)n1)C1CCN(Cc2cnc(C)s2)C1` (stereo not given): 83.55%; `Cc1nn(-c2ccccc2)c(C)c1-c1ccnc(N2CCC(O)CC2)n1`: -6.995%.

With `O=C(NCc1nn(-c2ccccc2)c2c1CCC2)NC1CC1`, the “Percent Effect” value was -2.781%. Regarding `c1cnc(N2CCC(c3csc(Nc4cnccn4)n3)CC2)nc1`, the “Percent Effect” value worked out at 101.3%.

In the case of `COCCn1cc(C(=O)N2CCCC2c2cccc(C)c2)ccc1=O` (stereo not given), the “Percent Effect” value was 1.918%.

With `O=C(NC1CC1)N1CCCC2(CCNC2=O)C1` (stereo not given), the “Percent Effect” value is reported as -20.05%. Then `Cc1nc(C2CCCN2CC(=O)N(Cc2ccsc2)C2CC2)no1` (stereo not given), with -3.982%. Next, `O=C(c1ccc(S(=O)(=O)NCC(F)F)cc1)N1CC[C@H]2CNC[C@H]21`: -11.61%; `O=S(=O)(N1CCOCC1)N1CCOC(CCc2ccccc2)C1` (stereo not given): -18.19%.

In the case of `CNS(=O)(=O)c1cc(C(=O)NC2COc3ccccc3C2)ccc1OC` (stereo not given), the “Percent Effect” value is given as -1.094%. Next, `CCCN1CCC(CC(=O)N[C@H](C(=O)O)c2cccc(F)c2F)CC1`: -4.75%; `CC1CCc2nc(NS(=O)(=O)c3cnn(C)c3)sc2C1` (stereo not given): 97.97%.

With `Cc1noc(CCCc2nc(C3CCOC3)no2)n1` (stereo not given), the “Percent Effect” value turned out to be 78.93%. Next, `Cc1csc(CN2CCn3c(COc4cccnc4)cnc3C2C)n1.O=C(O)C(F)(F)F.O=C(O)C(F)(F)F` (stereo not given): 106.1%; `O=C(NCCc1cccs1)N1CCC[C@H]1CO`: -11.14%; `Cc1cc(NC(=O)CN2CCCC(Cn3cncn3)C2)no1` (stereo not given): -8.5%. Consider `Cc1ccc(S(=O)(=O)NCc2cnn(C)c2)c(F)c1`, for which the “Percent Effect” value turned out to be 1.109%. Then `CN1CCC2(CCCN(C(=O)c3cncn3C)C2)CC1.O=C(O)C(F)(F)F`, with -6.177%. Take `FC(F)(F)c1ccc(CN2CCN(Cc3cscn3)CC2)cc1`: the “Percent Effect” value is -5.816%.

On to `Cc1cnn(CC2CN(Cc3nnc(C(C)C)o3)CCO2)c1` (stereo not given), for which the “Percent Effect” value is listed as 101.2%. For `COCc1cnc2n1CCN(C(=O)c1oc3ccccc3c1C)C2C` (stereo not given), the “Percent Effect” value is given as -7.418%.

As for `Cc1cc(C)nc(Nc2nccnc2C2CCCN(C(CO)CO)C2)n1` (stereo not given), the “Percent Effect” value is given as 89.81%.

Consider `Fc1ccccc1CC1CCN(Cc2cscn2)CC1`, for which the “Percent Effect” value is given as 12.39%. Then `Cl.Cn1cncc1CN1CCc2nc3sccc3c(=O)n2CC1`, with 103.5%; and `N#Cc1ccc(CNCC2CCN(CCO)CC2)cc1`, with -8.382%; and `Cc1cc(CN[C@@H](C)C(N)=O)c(C)s1`, with 8.124%.

Take `Cc1cc(NC(=O)N2CCN(c3cccs3)CC2)ccc1C(N)=O`: the “Percent Effect” value is reported as 6.081%.

Take `O=C(NCC(O)c1ccoc1)Nc1c(F)cccc1F` (stereo not given): the “Percent Effect” value is listed as 35.5%. Next, `CCOc1ccccc1CCN1Cc2ncccc2C1=O`: 5.291%; `Cc1nnc(NCC2(c3ccccc3)CCOCC2)c(C#N)c1C`: -16.92%. Then `Cc1cccc(CNc2n[nH]c(C)n2)c1`, with 94.75%. Next, `Cc1nc2ccccc2nc1CN1CCCC(Cn2cncn2)C1` (stereo not given): -7.654%. In the case of `COC(C)(C)C(=O)N[C@H]1CN(c2nccnc2N(C)C)C[C@@H]1C(C)C`, the “Percent Effect” value amounted to 9.529%. `CC(=O)Nc1ccc(CN2CCCC(c3cc4ncccc4[nH]3)C2)cc1` (stereo not given): the “Percent Effect” value came to 130.8%.

On to `COCCOc1ccc(CNc2cnc3ccccc3n2)cn1`, for which the “Percent Effect” value came to 132.7%. Regarding `O=C1CCCN1CCN1CCCCC1Cn1cccn1` (stereo not given), the “Percent Effect” value is -13.35%. Then `CC(c1ccccc1)N(C)CC(=O)NCCC#N` (stereo not given), with 10.46%. For `O=S1(=O)CCC(S(=O)(=O)c2cccc(S(=O)(=O)N3CCOCC3)c2)C1` (stereo not given), the “Percent Effect” value was 94.82%. Next, `O=C(COc1ccc(Br)cc1F)Nc1cn[nH]c1`: -2.369%.

Regarding `Cc1cccc(N2CCC3(CCCN3Cc3c(C)nn(C)c3C)CC2)n1`, the “Percent Effect” value is 12.41%. Next, `COc1cccc(NC(=O)CC2Cn3ncnc3NC2=O)c1` (stereo not given): 110.1%. Next, `Cc1ccc2oc(=O)n(CC(=O)N3CCC4(CC3)CN(C)C(=O)O4)c2c1`: -3.778%; `CC(NC1CCN(CCS(C)(=O)=O)CC1)c1ccc(Cl)cc1` (stereo not given): -9.034%; `Cc1ccccc1CC(=O)NCCNc1nccc(C(F)(F)F)n1`: -4.75%. Next, `Cc1noc(C)c1CN1CCC(N(C)Cc2nnc(C3CC3)n2C)C1` (stereo not given): 103.9%; `CC(C)(C)c1nnc(CNc2c(F)cccc2-n2cccn2)o1`: -0.1409%; `CC(=O)N1CCC(N2C[C@@H](F)[C@@H](OCc3nc4ncccc4[nH]3)C2)CC1`: -11.9%.

On to `CS(=O)(=O)N1CCC(O)(Cn2c(C3CC3)nc3ccccc3c2=O)CC1`, for which the “Percent Effect” value is recorded as -5.897%. Then `COc1ccccc1CN1C[C@@H]2CN(Cc3cccnc3)CCO[C@@H]2C1.O=C(O)C(F)(F)F.O=C(O)C(F)(F)F.O=C(O)C(F)(F)F`, with -7.53%; and `CC(OCC(F)(F)F)C(=O)N1CCN(S(C)(=O)=O)CC1` (stereo not given), with -14.66%; and `CN(C)C(=O)[C@H]1C[C@H]2OCC[C@H]2N(Cc2ccc3c(c2)OCO3)C1.O=C(O)C(F)(F)F`, with 0.2139%. Next, `Cc1nnc(CCNC(=O)Nc2ccc(S(C)(=O)=O)cc2)[nH]1`: -1.089%. Next, `Cc1nc(-c2ccc(C(=O)O)cc2)cc(C2CCCN(C(C)C)C2)n1` (stereo not given): 96.58%.

`CN(C)S(=O)(=O)N1CCN(Cc2ccnc(N3CCCC3)n2)CC1`: the “Percent Effect” value is given as 116.4%.
